Laboratory results published in PubChem BioAssay.
Where “and” joins values, the source holds several entries; their conditions need not be identical. Equal entries are not always repeated. Calls of active or inactive are those of the source.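 Rule for the calls, unless noted: active = inhibition at or above 50% relative to wild type and mutant plate controls; inactive = inhibition below 50%.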

Assays:
[1] = inhibitors of TNFa-induced NFkB p65 translocation, primary screen, imaging, HUVEC, MLSMR starter and 10KST1 sets (AID 438;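 active = inhibition above 20% together with a positive visual image hit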;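 note: compound added about 3h40 before a 20 min TNFalpha stimulation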;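 for inhibition: signal is the nuclear over cytoplasmic p65 intensity ratio per well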); settings: HUVEC TNFa-induced p65 nuclear translocation; cell count: measured here: nuclei count (cytotoxicity indicator), at 2.08 µM; inhibition: at 2 µM, stronger effect = higher value, 0% TNFa-plus-vehicle, 100% no-TNFa wells
[2] = inhibitors of mutant huntingtin aggregation, primary screen, imaging, exon1htt(103Q)mCFP cells, high-content imaging (AID 483;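 active = visual image review flags a hit and inhibition of aggregation exceeds 20%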;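 note: compound exposure lasted 3 days before fixation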;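 for nuclei count: percent of the per-plate median nuclei count of sample wells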); settings: exon1htt(103Q)mCFP cell line, aggregate imaging, at 2 µM; inhibition of aggregation: stronger effect = higher value; nuclei count: measured here: cell count, toxicity
[3] = inhibitors of E-selectin induction by TNFa, primary screen, imaging, HUVEC, immunofluorescence, MLSMR starter and 10KST1 sets (AID 487;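 active = visually confirmed hit in the image check and inhibition above 20%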;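 for inhibition: signal is fraction of cell area covered by stained E-selectin grains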;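 for nuclei count: 100% = median nuclei count of all wells on the same plate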); settings: HUVEC TNFalpha-induced E-selectin immunofluorescence imaging, at 2 µM; inhibition: stronger effect = higher value; nuclei count: measured here: cell number, toxicity
[4] = DUSP6 inhibitors restoring Erk phosphorylation by chemical complementation, primary imaging in DUSP6-transfected HeLa (AID 609;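 active = compounds giving at least 50% inhibition in the cell-based MKP-3 phosphatase rescue imaging test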;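 for inhibition: phospho-Erk level distribution per well compared with pooled transfected vehicle control wells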); settings: HeLa MKP-3 transfected, phospho-Erk imaging KS statistic, at 10 µM, cells stimulated with TPA for 15 min
[5] = biological target: Dual specificity protein phosphatase 6 (Homo sapiens) (UniProt Q16828); assay: as above; settings: HeLa MKP-3 transfected, phospho-Erk imaging KS statistic; at 10 µM; stronger effect = higher value; cells stimulated with TPA for 15 min
Sequence of Dual specificity protein phosphatase 6 (Homo sapiens) (Q16828 whole entry, looked up): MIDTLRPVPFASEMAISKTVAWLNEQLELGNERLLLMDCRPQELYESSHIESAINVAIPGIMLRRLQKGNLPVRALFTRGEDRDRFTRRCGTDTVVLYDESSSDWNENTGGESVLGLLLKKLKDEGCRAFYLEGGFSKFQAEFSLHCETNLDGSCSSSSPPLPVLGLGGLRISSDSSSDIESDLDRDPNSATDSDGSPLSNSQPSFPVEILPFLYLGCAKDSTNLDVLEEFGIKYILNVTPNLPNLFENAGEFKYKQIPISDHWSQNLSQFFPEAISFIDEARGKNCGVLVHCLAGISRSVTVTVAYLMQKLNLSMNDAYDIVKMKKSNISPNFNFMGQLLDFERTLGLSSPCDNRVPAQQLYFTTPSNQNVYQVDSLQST

[6] = biological target: Voltage-gated potassium channel subunit beta-2 (Rattus norvegicus) (UniProt P62483); assay: KvBeta enzyme negative modulators, primary screen, biochemical, NADPH fluorescence (AID 622;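 active = fluorescence slope higher than the sample average by over 3 SD, cut at about -0.22 in these data, passing the limit was not always enough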;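 note: slope of raw intensity against log time taken from 70 to 1610 s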); settings: recombinant KvBeta, 4-cyanobenzaldehyde reduction, at 10 µM, stronger effect = higher value
Sequence of Voltage-gated potassium channel subunit beta-2 (Rattus norvegicus) (P62483 whole entry, looked up): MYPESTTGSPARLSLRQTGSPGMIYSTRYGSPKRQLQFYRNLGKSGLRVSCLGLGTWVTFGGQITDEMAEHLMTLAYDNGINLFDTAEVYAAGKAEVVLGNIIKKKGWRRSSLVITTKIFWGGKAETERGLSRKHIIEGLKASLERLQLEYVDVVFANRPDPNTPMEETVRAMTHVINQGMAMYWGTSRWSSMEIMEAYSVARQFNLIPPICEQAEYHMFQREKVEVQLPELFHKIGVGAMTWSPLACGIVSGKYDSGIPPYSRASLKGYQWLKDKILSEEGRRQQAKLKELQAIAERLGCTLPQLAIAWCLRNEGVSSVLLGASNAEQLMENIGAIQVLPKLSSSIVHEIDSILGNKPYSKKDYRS

[7] = biological target: Voltage-gated potassium channel subunit beta-2 (Rattus norvegicus) (UniProt P62483); assay: KvBeta positive modulators, primary screen, biochemical, NADPH fluorescence (AID 623;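 active = NADPH fluorescence slope more negative than the mean of all samples by about 3 SD, 99.7% confidence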;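 note: fluorescence intensity change per second fitted from 20 to 320 s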); settings: Recombinant KvBeta, NADPH fluorescence decrease slope, 10 min; at 10 µM; stronger effect = lower value
[8] = biological target: Alpha-2C adrenergic receptor (Homo sapiens) (UniProt P18825); assay: modulators of alpha2C/GIRK thallium flux, primary screen, cell-based, HEK293 alpha2C/GIRK1/2 (AID 624;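 active = fluorescence slope after compound addition differing from the mean of all screened samples at 99.7% confidence, in either direction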;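 note: slope of fluorescence ratio to pre-addition baseline per second over 15 to 24 s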); settings: thallium flux BTC fluorescence, at 10 µM, actives lie on both sides
Sequence of Alpha-2C adrenergic receptor (Homo sapiens) (P18825 whole entry, looked up): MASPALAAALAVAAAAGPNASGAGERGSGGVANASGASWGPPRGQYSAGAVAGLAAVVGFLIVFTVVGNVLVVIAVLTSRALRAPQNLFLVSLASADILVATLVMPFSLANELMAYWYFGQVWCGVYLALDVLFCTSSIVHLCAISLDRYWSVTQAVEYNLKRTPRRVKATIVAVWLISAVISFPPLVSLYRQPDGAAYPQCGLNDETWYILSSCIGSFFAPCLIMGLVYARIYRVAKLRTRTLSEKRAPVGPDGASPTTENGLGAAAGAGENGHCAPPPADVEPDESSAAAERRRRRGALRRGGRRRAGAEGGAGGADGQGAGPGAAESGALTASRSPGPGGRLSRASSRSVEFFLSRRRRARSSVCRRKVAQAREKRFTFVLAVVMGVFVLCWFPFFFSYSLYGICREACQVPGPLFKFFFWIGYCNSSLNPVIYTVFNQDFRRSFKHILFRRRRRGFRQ

[9] = inhibitors of larval lipid processing in zebrafish, primary screen, whole organism, PED6 fluorescence, gall bladder and intestine (AID 686;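 active = a full or partial loss of lipid-probe fluorescence in the fish gall bladder, intestine or both, judged by eye; inactive = no fluorescence loss, or compound toxic to the fish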;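 note: larvae 5 to 7 days old with five fish per well; signal comes from phospholipase A2 cleavage of quenched PED6 carried via bile; overnight exposure to compound and PED6 before scoring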); settings: Zebrafish larvae PED6 lipid processing, fluorescence scoring; screened at 20 µM (by protocol)
[10] = inhibitors of Chlamydomonas gravitaxis, primary screen, whole organism, Chlamydomonas reinhardtii, WT vs cilia-less mutant, absorbance, 96-well (AID 463189); settings: OD600 absorbance, 2 days, at 10 µM, stronger effect = higher value;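 note: 0% = wild type cc124 cells in DMSO and 100% = ciliumless bld1 mutant cells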
[11] = inhibitors of Sendai virus-induced IRF3 signaling, primary screen, TLR/RLR signaling modifier project, cell-based, Sendai virus stimulus, luciferase, 10K MLSCN set (AID 602276;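 active = inhibition at or above 50% at 10 µM; inactive = inhibition below 50%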;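 note: firefly luciferase from ISG56 promoter only with Renilla not read in this screen; 0% = Sendai virus plus DMSO and 100% = medium plus DMSO without virus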); settings: HEK293 RL24 IRF3 luciferase reporter, at 10 µM, stronger effect = higher value
[12] = inhibitors of poly I:C-induced TLR3 signaling, primary screen, cell-based, poly I:C stimulus, luciferase, 10K MLSCN set (AID 602277;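 active = inhibition of the reporter signal at or above 50%; inactive = inhibition below 50%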); settings: HEK293-TLR3 RL24 IRF3 luciferase reporter, at 10 µM, stronger effect = higher value
[13] = measured here: cell density z-score
[14] = measured here: nuclear c-Myc green intensity z-score
[15] = measured here: nuclear pErk red intensity z-score, stronger effect = higher value

Row | Compound | cell count [1] | inhibition [1] | inhibition of aggregation [2] | nuclei count [2] | inhibition [3] | nuclei count [3] | z-score [4, 13] | z-score [4, 14] | z-score [4, 15] | inhibition [5] | fluorescence slope [6] | NADPH fluorescence slope [7] | slope [8] | outcome [9] | inhibition [10] | inhibition [11] | inhibition [12]
1 | CCN1CCN(c2nc3c(C)cccn3c(=O)c2/C=C(\C#N)S(=O)(=O)c2ccccc2)CC1 | 501 | -1.7% (inactive) | -13.4% (inactive) | 108% | -71.1% (inactive) | 118% | 0.894 | -1.58 | 2.23 | 3.5% (inactive) | -0.517 (inactive) | -1.8e-05 (inactive) | 0.00181 (inactive) | inactive | 18.9% (inactive) | 9.29% (inactive) | 23.8% (inactive)
2 | NC(N)=NC(N)=NCCc1ccccc1 | 589 | -4.3% (inactive) | -8.6% (inactive) | 93.2% | -58.8% (inactive) | 108% | -1 | -0.445 | -0.339 | -2.46% (inactive) | -0.439 (inactive) | -1.7e-05 (inactive) | 0.004 (inactive) | inactive | -5.62% (inactive) | 10.9% (inactive) | 30.4% (inactive)
3 | Cc1nc2c(c(=O)n1CC1CCCO1)c1nc3ccccc3nc1n2CC(C)C (stereo not drawn) | 460 | -4.3% (inactive) | 12.6% (inactive) | 107% | -42.3% (inactive) | 96.8% | 1.43 | 1.1 | -2.3 | 9.42% (inactive) | -0.449 (inactive) | -6.4e-05 (inactive) | 0.00602 (inactive) | inactive | 0.529% (inactive) | 20.9% (inactive) | 22.8% (inactive)
4 | Nc1nnc(-c2cccc(Cl)c2Cl)c(N)n1 | 697 | -8.4% (inactive) | 2.2% (inactive) | 112% | -39.9% (inactive) | 139% | -0.0756 | -0.0257 | 1.16 | 1.48% (inactive) | -0.527 (inactive) | -7.1e-06 (inactive) | 0.00578 (inactive) | inactive | -6.28% (inactive) and 7.36% (inactive) | -2.35% (inactive) | 13.8% (inactive)
5 | COc1ccc(/C=C(/C#N)c2cccnc2)cc1OC | 515 | 4.6% (inactive) | 17.7% (inactive) | 82.3% | -17.2% (inactive) | 112% | 0.571 | -1.05 | -1.32 | 1.48% (inactive) | -0.499 (inactive) | -4.4e-05 (inactive) | 0.00455 (inactive) | inactive | -22% (inactive) | 6.71% (inactive) | -45.5% (inactive)
6 | CCCCN(CCCC)CCCOC(=O)c1ccc(N)cc1 | 680 | -1.8% (inactive) | 7.7% (inactive) | 97.6% | -60.2% (inactive) | 130% | -0.857 | -0.989 | 0.993 | -4.44% (inactive) | -0.511 (inactive) | -5.7e-05 (inactive) | 0.00529 (inactive) | inactive | 12.6% (inactive) | -12.8% (inactive) | 56.3% (active)
7 | c1cc2c(cc1C1=Nn3c(nnc3C3CCCCC3)SC1)OCO2 | 636 | -0.8% (inactive) | 5.8% (inactive) | 31.9% | -52.3% (inactive) | 113% | -0.24 | 0.613 | -0.0709 | -6.06% (inactive) | -0.481 (inactive) | -8.1e-05 (inactive) | 0.00571 (inactive) | inactive | -5.58% (inactive) | 25.1% (inactive) | 31% (inactive)
8 | CC(=O)Nc1ccc(S(=O)(=O)Nc2nc3n(n2)C(c2ccccc2)CC(=O)N3)cc1 (stereo not drawn) | 456 | -7.4% (inactive) | -5.2% (inactive) | 116% | -106% (inactive) | 137% | -0.235 | -1.01 | 1.56 | 21% (inactive) | -0.507 (inactive) | -2e-05 (inactive) | 0.00521 (inactive) | inactive | -0.258% (inactive) | 16.4% (inactive) | 16.2% (inactive)
9 | CC(=O)[C@@]1(O)CC[C@H]2[C@@H]3CCC4=CC(=O)CC[C@]4(C)[C@H]3[C@@H](O)C[C@@]21C | 623 | 0.5% (inactive) | 16.3% (inactive) | 83% | -142% (inactive) | 140% | -0.503 | -0.682 | 0.228 | -4.44% (inactive) | -0.495 (inactive) | -5.2e-05 (inactive) | 0.00465 (inactive) | inactive | -7.94% (inactive) | 8.03% (inactive) | 38.5% (inactive)
10 | CCCCC(=O)Nc1c(O)c2ccccc2[nH]c1=O | 450 | 1.5% (inactive) | -22.7% (inactive) | 104% | -155% (inactive) | 137% | -1.21 | 0.174 | 1.14 | -8.95% (inactive) | -0.491 (inactive) | -0.000197 (inactive) | 0.00511 (inactive) | inactive | -4.89% (inactive) | 2.04% (inactive) | 1.03% (inactive)
11 | CC[N+](C)(C)c1cccc(O)c1 | 610 | -6.9% (inactive) | 10.2% (inactive) | 102% | -108% (inactive) | 130% | -0.368 | -0.0907 | -0.21 | 3.45% (inactive) | -0.492 (inactive) | -5.2e-05 (inactive) | 0.00476 (inactive) | inactive | 6.97% (inactive) and -3.25% (inactive) | 16.5% (inactive) | 38.2% (inactive)
12 | C[C@]12CC[C@@H]3c4ccc(O)cc4CC[C@H]3[C@@H]1CCC2=O | 576 | -0.3% (inactive) | 3.1% (inactive) | 98% | -80.9% (inactive) | 120% | -8.47 | 2.04 | 2.06 | 17.3% (inactive) | -0.463 (inactive) | -3.3e-05 (inactive) | 0.00425 (inactive) | inactive | -0.014% (inactive) and 40.8% (inactive) | 8.21% (inactive) | 34.8% (inactive)
13 | CC1CCc2cc(F)cc3c(O)c(C(=O)NCC4CCCO4)c(=O)n1c23 (stereo not drawn) | 553 | 2.6% (inactive) | 1.2% (inactive) | 83.8% | -28.6% (inactive) | 134% | -0.0424 | -0.796 | -0.351 | -8.76% (inactive) | -0.395 (inactive) | 1.7e-06 (inactive) | 0.0054 (inactive) | inactive | 11.8% (inactive) | 4.8% (inactive) | 8.44% (inactive)
14 | CCCN(CCC)C(=O)C(CCC(=O)O)NC(=O)c1ccccc1 (stereo not drawn) | 589 | -1.1% (inactive) | 11.8% (inactive) | 92.5% | -37.3% (inactive) | 118% | -1.75 | 0.853 | -0.876 | 5.79% (inactive) | -0.461 (inactive) | -3.2e-05 (inactive) | 0.00459 (inactive) | inactive | 5.36% (inactive) and -10.6% (inactive) | 11.3% (inactive) | 28% (inactive)
15 | CC1CNCCN1S(=O)(=O)c1cccc2cnccc12 (stereo not drawn) | 695 | -8.2% (inactive) | 13% (inactive) | 109% | -58.8% (inactive) | 129% | -0.528 | 0.0835 | -0.173 | 15.3% (inactive) | -0.449 (inactive) | -4.6e-05 (inactive) | 0.00348 (inactive) | inactive | 0.228% (inactive) and 8.92% (inactive) and 17.2% (inactive) | 15.5% (inactive) | 43% (inactive)
16 | Oc1ccc(/C=C/c2cc(O)cc(O)c2)cc1 | 597 | 2.2% (inactive) | 6% (inactive) | 98.6% | -78% (inactive) | 118% | -1.5 | -0.867 | 1.21 | 14.6% (inactive) | -0.411 (inactive) | -0.000101 (inactive) | 0.00434 (inactive) | inactive | 3.52% (inactive) and 10.8% (inactive) | -39.2% (inactive) | -231% (inactive)
17 | C[C@]12CC[C@@H]3c4ccc(O)cc4C(=O)C[C@H]3[C@@H]1CC[C@@H]2O | 575 | -1.5% (inactive) | 12.4% (inactive) | 79.9% | -48.8% (inactive) | 123% | 0.0524 | 0.457 | 1.93 | 10.2% (inactive) | -0.47 (inactive) | -7.3e-05 (inactive) | 0.00515 (inactive) | inactive | -6.24% (inactive) | -0.554% (inactive) | 18.4% (inactive)
18 | CCCCOc1cc(C(=O)NCCN(CC)CC)c2ccccc2n1 | 511 and 578 | -5.3% (inactive) and -4.6% (inactive) | 9.3% (inactive) and -1.1% (inactive) | 92.4% and 92.8% | 13% (inactive) and -47.1% (inactive) | 125% and 129% | -0.0512 and 0.242 | 1.21 and -0.093 | 0.116 and 1.52 | 11.3% (inactive) and -6.41% (inactive) | -0.452 (inactive) and -0.465 (inactive) | -7.4e-05 (inactive) and -5.9e-05 (inactive) | 0.00498 (inactive) and 0.00574 (inactive) | inactive | 1.51% (inactive) and 12.2% (inactive) | 4.17% (inactive) and 5.36% (inactive) | 54.6% (active) and 61.4% (active)
19 | Cc1cccc(N(C)C(=S)Oc2ccc3ccccc3c2)c1 | 604 | -0.1% (inactive) | 1.5% (inactive) | 115% | -124% (inactive) | 117% | -0.0512 | 0.405 | -0.61 | 5.42% (inactive) | -0.463 (inactive) | -2.6e-05 (inactive) | 0.00625 (inactive) | active; weak signal in gallbladder and intestine | 97.3% (active) | -6.47% (inactive) | -10.7% (inactive)
